This test relates to A549. The test is described as follows: relative viability (normalised to negative control = 1, bortezomib = 0) (fraction); higher = less cytotoxic. Particulars: inflammatory serum-free RHB-A with cytokines + LPS, 5 d + 24 h CellTiter-Blue.
Setting [1] is: compound 30 nM, GSK126 pretreatment: 5 uM GSK126.
[2] abbreviates: compound 30 nM, GSK126 pretreatment: none (vehicle).
[3] abbreviates: compound 300 nM, GSK126 pretreatment: 5 uM GSK126.
[4] abbreviates: compound 300 nM, GSK126 pretreatment: none (vehicle).

SMILES strings stand for the structures. Where a name gives a salt, the structure may show the parent alone. ± gives the standard deviation of the averaged measurements.

Take `O=C(NOCC1CC1)c1ccc(F)c(F)c1Nc1ccc(I)cc1Cl`: the relative viability was 0.441 ± 0.038 under setting [1], 0.55 ± 0.088 under setting [2], 0.256 ± 0.014 under setting [3] and 0.312 ± 0.033 under setting [4].
As for `COc1cc(Nc2c(C#N)cnc3cc(OCCCN4CCN(C)CC4)c(OC)cc23)c(Cl)cc1Cl` [Bosutinib(SKI-606)], the relative viability reads like this: under setting [1], 0.984 ± 0.052; under setting [2], 0.991 ± 0.061; under setting [3], 0.65 ± 0.061; under setting [4], 0.7617 ± 0.007.
The like results for `Nc1cccc2c1CN(C1CCC(=O)NC1=O)C2=O` (centres undefined) [Lenalidomide] were, in that order, 0.854 ± 0.11, 0.789 ± 0.061, 0.882 ± 0.059 and 0.82 ± 0.035.
The corresponding values for `CC[C@@H]1C(=O)N(C)c2cnc(Nc3ccc(C(=O)NC4CCC(N5CCN(CC6CC6)CC5)CC4)cc3OC)nc2N1C(C)C` (some centres undefined) [BI6727 (Volasertib)] are 0.404 ± 0.1, 0.38 ± 0.095, 0.227 ± 0.042 and 0.249 ± 0.097.
The corresponding values for `Cc1nc(NC(=O)N2CCC[C@H]2C(N)=O)sc1-c1csc(C(C)(C)C)n1` are 0.809 ± 0.045, 0.869 ± 0.085, 0.704 ± 0.044 and 0.784 ± 0.059.
`CC1(COc2ccc3c(c2)ncn3-c2ccc3cccc(N4CCC(N)CC4)c3n2)COC1`: the relative viability is, setting by setting: under setting [1], 0.986 ± 0.081; under setting [2], 0.966 ± 0.12; under setting [3], 1.3 ± 0.087; under setting [4], 1.34 ± 0.12.
The like results for `NCC(=O)CCC(=O)O` [Aminolevulinic acid hydrochloride; Aminolevulinic acid] were, in that order, 1.08 ± 0.17, 0.985 ± 0.1, 1.05 ± 0.12 and 0.981 ± 0.053.
Turning to `O=C1CCC(N2C(=O)c3ccccc3C2=O)C(=O)N1` (centres undefined), the relative viability under setting [1] came out at 0.862 ± 0.17, the relative viability under setting [2] came to 0.862 ± 0.13, the relative viability under setting [3] is 0.865 ± 0.06 and the relative viability under setting [4] worked out at 0.87 ± 0.034.
On to `O=C(NOCC(O)CO)c1cc(Br)c(F)c(F)c1Nc1ccc(I)cc1F` (centres undefined), for which the relative viability under setting [1] stood at 0.407 ± 0.025, the relative viability under setting [2] came to 0.492 ± 0.087, the relative viability under setting [3] was 0.193 ± 0.019 and the relative viability under setting [4] is 0.276 ± 0.0045.
The like results for `C[C@@H]1CN(CC(=O)Nc2ccc3c(c2)Cc2cccc(-c4cc(=O)cc(N5CCOCC5)o4)c2S3)C[C@H](C)O1` were, in that order, 0.816 ± 0.029, 0.857 ± 0.089, 0.907 ± 0.043 and 0.943 ± 0.024.
The corresponding values for `Clc1ccc(C2(c3ccc(-c4cn[nH]c4)cc3)CCNCC2)cc1` are 0.706 ± 0.086, 0.77 ± 0.055, 0.734 ± 0.044 and 0.854 ± 0.012.

For the origin of these results see the supplement of paper PMC6279402.
